Screens as filed in PubChem.
The list is not random: actives were taken first. Their share in the collection is about 1.6%.
S1P2 blocker = blocks the human S1P2 receptor. cell-based S1P2 antagonist assay, inhibition at 5 uM. inhibition, % at 5 µM. 97,000 tested, 0.21% active. AID 736; in the data active = inhibition above about 45%;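 note: CRE beta-lactamase reporter cells expressing human S1P2 stimulated with S1P; 0% = agonist at EC80 alone and 100% = agonist plus reference antagonist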
Target sequence (O95136 whole entry, looked up): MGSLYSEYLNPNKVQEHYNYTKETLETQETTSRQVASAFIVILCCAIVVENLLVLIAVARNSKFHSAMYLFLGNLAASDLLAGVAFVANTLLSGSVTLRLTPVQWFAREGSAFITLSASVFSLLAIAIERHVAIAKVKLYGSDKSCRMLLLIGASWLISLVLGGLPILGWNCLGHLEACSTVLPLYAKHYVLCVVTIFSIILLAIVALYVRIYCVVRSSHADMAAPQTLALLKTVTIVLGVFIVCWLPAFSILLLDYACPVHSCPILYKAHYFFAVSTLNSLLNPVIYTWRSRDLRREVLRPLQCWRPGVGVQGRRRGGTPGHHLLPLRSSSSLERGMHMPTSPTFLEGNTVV
E-sel TNF inh = TNF alpha driven E-selectin expression inhibition; HUVEC TNFa-induced E-selectin immunofluorescence, high content; inhibition, % at 2 µM; 120,000 tested, 0.71% active; AID 1246;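 active = inhibition above the batch mean plus 3 SD, and confirmed as a hit on visual image review, cut at about 43% in these data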;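 note: 0% = TNF-stimulated DMSO wells and 100% = unstimulated control wells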
S1P2 ag = agonists of human S1P2 receptor; S1P2-expressing cell line, agonist reporter read-out; activation, % at 4.5 µM; O95136; 97,000 tested, 0.46% active; in the data active = activation above about 16%;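 note: 0% = vehicle low control and 100% = maximal reference agonist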
VCAM1 TNFa inh = reduces TNF alpha induced VCAM1 expression in HUVEC; 95,000 tested, 0.48% active; HUVEC TNFa-induced VCAM-1 immunofluorescence, high-content imaging; inhibition, % at 2 µM;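 active = inhibition above the batch mean plus 3 SD, with images confirmed as a hit by eye, cut at about 37% in these data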;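 note: 0% = TNF-stimulated DMSO wells and 100% = unstimulated control wells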
HUVEC tox TNFa = HUVEC cytotoxicity counter-screen, TNF alpha stimulated. AID 848. 93,000 tested, 0.17% active. HUVEC TNFalpha-stimulated, Hoechst cell count, imaging. cell count reduction, % at 2 µM;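 active = cell count reduction exceeding the screen mean by over 5 SD, scaled to untreated wells per plate, cut at about 78% in these data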;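 note: cells counted after 24 h of TNF alpha exposure following the 1 h pretreatment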
F-actin modifier = alters cytoskeleton assembly in HUVEC cells. HUVEC TNFa F-actin phalloidin imaging, high content. inhibition, % at 2 µM. 91,000 tested, 0.18% active. AID 836;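 active = inhibition above the batch mean plus 3 SD and confirmed as a hit by visual image inspection, cut at about 30% in these data, passing the limit was not always enough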
* hit, by the source's call; x = not tested or not shown.

SMILES	S1P2 blocker	E-sel TNF inh	S1P2 ag	VCAM1 TNFa inh	HUVEC tox TNFa	F-actin modifier
COc1cccc(C(C(=O)NC(C)(C)C)N(C(=O)CCC(=O)Nc2cc(C)on2)C2CC2)c1OC (stereo unspecified)	12	67*	-2	-4	4	-25
CC(C)=C1SC(N2CCN(c3ccc(C)cc3)CC2)=NC1=O	-15	63*	-2	12	-15	-4
O=c1cc(-c2ccc(F)cc2)oc2ccccc12	5	44*	-4	14	-31	4
COC(=O)c1ccsc1NC(=O)C1=COCCO1	-5	x	-1	25	92*	-34
Cc1ccc(S(=O)(=O)Nc2ccc3c4c(cccc24)CC3)c(C)c1	3	25	-7	25	-6	-5
CCOC(=O)c1ccccc1NC(=O)c1ccccc1N(C)S(C)(=O)=O	3	-28	-6	-26	x	1
CCCCNS(=O)(=O)c1ccc2nc(-c3cccs3)cc(C(=O)NCC(OC)OC)c2c1	x	12	x	x	x	x
CCCCOc1ccccc1C1C(C(=O)OC)=CN(CC)C=C1C(=O)OC	-47	26	24*	-4	-19	18
COc1cc(/C=C(/C#N)c2nc3ccccc3[nH]2)ccc1OCC(=O)Nc1ccccc1C	8	5	3	5	-3	0
CCOc1ccc(C(=O)C(c2ccccc2)N2CCOCC2)cc1 (stereo unspecified)	11	x	-6	76*	66	-19
CC(Sc1nnc(-c2cccs2)n1Cc1ccccc1)C(=O)NCc1ccc2c(c1)OCO2 (stereo unspecified)	-3	80*	-7	-10	-26	x
CC1C/C(=C/c2ccncc2)C(=O)/C(=C/c2ccncc2)C1 (stereo unspecified)	x	100*	x	x	x	x
CCOC(=O)c1ccc2[nH]c3c(c2c1)CCCCC3=O	-23	-24	-2	-6	5	-4
N#C/C(=C\c1cc(Cl)ccc1O)C(=O)NC1CCCCC1	-1	x	-3	-13	-17	-17
CC1Cc2cc(/C(O)=C3/C(=O)C(=O)N(CCCn4ccnc4)C3c3ccncc3)ccc2O1 (stereo unspecified)	-4	58*	-7	6	-11	-27
COc1ccc(S(=O)(=O)NCc2csc(-c3cccnc3)n2)cc1	8	70*	-2	-1	-23	-3
C=CCn1c(N2CCCC2)nc2c1c(=O)[nH]c(=O)n2C	-29	22	-10	41*	22	7
COc1ccc(OCCCC(=O)Nc2cc([N+](=O)[O-])ccc2C)cc1	16	-17	-1	-15	3	-14
Cc1cccc(NC(=O)Nc2ccc(C#N)cc2)n1	x	55*	x	x	x	x
CCOC(=O)Cc1c(C)nc2c(-c3ccccc3)c[nH]n2c1=O	x	96*	x	x	x	x
O=C(NCC1CCCO1)/C(=C\c1ccc(Cl)cc1)NC(=O)c1ccccc1 (stereo unspecified)	1	-51	-4	11	6	-4
COc1ccc(C2C/C(=N\O)C(C)(C)O2)cc1 (stereo unspecified)	-4	x	-6	-3	20	2
CCn1c(SCc2nc(CC(=O)Nc3ccccc3OC)no2)nnc1-c1cccs1	13	100*	-5	-9	8	-6
COc1ccc(N2C(=O)CC(NC3CCCCNC3=O)C2=O)cc1 (stereo unspecified)	-1	-5	-8	11	-47	35*
CON/C=C(\C=Nc1ccc(F)cc1)c1ncc(C(F)(F)F)cc1Cl	63*	2	-9	8	-16	27
O=C(Nc1cccc(NC(=O)c2ncn[nH]2)c1)c1cccc(Cl)c1	x	-27	x	x	x	x
CCOc1ccc2nc(C)cc(Nc3ccc4c(c3)OCCO4)c2c1	2	6	-6	12	-32	68*
COc1ccc(SCc2noc(C(=O)NC(C)C)c2C(=O)O)cc1	4	31	-6	-9	-16	-5
Cn1cccc1/C=C(\C#N)c1ccccc1	x	-5	x	x	x	x
